From PubChem
PTHR1 ag: qHTS for PTHR1 Agonists: Primary Screen | HEK293 GP2 PTHR1 cells, GloSensor cAMP luminescence, 1 h | Potency, µM (highest dose often 115 µM), usual class: activators | hit rate 0.075% among 410,000 | AID 743266, 2014; also: nearly all actives have a fitted effect of over 55% in size
Target sequence (Q03431 whole entry, looked up): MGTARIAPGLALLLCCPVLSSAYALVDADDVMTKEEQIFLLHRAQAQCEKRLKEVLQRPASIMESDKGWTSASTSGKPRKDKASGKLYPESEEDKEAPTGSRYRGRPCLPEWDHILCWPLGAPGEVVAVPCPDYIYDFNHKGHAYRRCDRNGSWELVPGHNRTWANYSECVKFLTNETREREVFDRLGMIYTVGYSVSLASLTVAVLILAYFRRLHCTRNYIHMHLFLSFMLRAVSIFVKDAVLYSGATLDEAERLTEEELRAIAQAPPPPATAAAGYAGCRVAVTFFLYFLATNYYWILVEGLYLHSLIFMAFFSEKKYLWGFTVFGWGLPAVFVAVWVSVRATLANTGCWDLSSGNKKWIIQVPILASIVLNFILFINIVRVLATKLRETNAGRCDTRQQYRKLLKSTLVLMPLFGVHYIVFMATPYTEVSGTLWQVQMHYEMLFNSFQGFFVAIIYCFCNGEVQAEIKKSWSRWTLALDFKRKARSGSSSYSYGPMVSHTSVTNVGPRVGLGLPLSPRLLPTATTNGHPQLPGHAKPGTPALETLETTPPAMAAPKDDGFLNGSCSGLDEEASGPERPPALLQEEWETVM
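HEK-293-derived GP2 cells expressing PTHR1 and a GloSensor cAMP reporter, 3,000/well, plated overnight, given luciferin plus IBMX (each 0.5 mM as added) for 1 h at 37 °C, then compound for 1 h at 37 °C. Luminescence was read after 15 min at room temperature.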
BRCA1 expr act: qHTS Assay to Identify Small Molecule Activators of BRCA1 Expression | Potency, µM (titrated, usually from 46.1 µM), usual class: activators | hit rate 1.1% among 380,000 | MCF7-BRCA1-FFLuc reporter, luminescence, 48 h; response scale: scaled: vehicle 0%, 10 µM genistein 100%; also: nearly all actives have a fitted effect of over 80% in size
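48 h compound treatment of MCF7-BRCA1-FFLuc cells (phenol-red free MEM, 37 °C), then 15 min with luciferase substrate and luminescence imaging.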
BCR signal inh: qHTS Assay to Find Inhibitors of Chronic Active B-Cell Receptor Signaling. ABC-DLBCL IkBa-CBG/CBR reporter, luminescence ratio, 4 h. Potency, µM (top dose mostly 46.1 µM), hits mostly inhibitors. hit rate 0.05% among 340,000; active = well fitted inhibition curve with a large enough effect in the signal ratio, with a control signal flat, not every such curve was filed as active; inconclusive = small, poorly fitted or top-dose-only effect, or effect the other way, or a change in a side signal; the % refers to the signal ratio
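TMD8 ABC-DLBCL cells carrying doxycycline-inducible green luciferase fused to IkappaBalpha plus unfused red luciferase were exposed to compounds (up to 46 uM) for 4 hrs at 37C. Activity came from the overlap-corrected green/red luminescence ratio.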
Mito fusion act: qHTS Assay for Small Molecule Inhibitors of Mitochondrial Division or Activators of Mitochondrial Fusion; S. cerevisiae fusion-defective mutant growth rescue, CellTiterGlo 48 h; hit rate 0.23% among 320,000; Potency, µM (doses to about 46.1 µM), actives largely listed as activators; also: nearly all actives have a fitted effect of over 45% in size
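Yeast fusion mutant, YPEG (non-fermentable carbon), compound, 48 h at 37C non-permissive; CellTiterGlo added, 10 min RT, luminescence read. Rescued growth = division inhibition.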
TCR act: Activators of T cell receptors: qHTS campaign; primary human leukocytes, anti-CD3, IL-2 HTRF, 48 h; AID 504894, 2011; Potency, µM (series often up to 9.22 µM), most hits filed as activators; 330,000 tested, under 10 active
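Activity was scored as IL-2 release from primary human leukocytes given only a TCR signal (a-CD3 beads) plus compound for 48 hr. Detection used a two-antibody HTRF format read at 665nm.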
IL-2 act: qHTS of IL-2 Activators | IL-2 activation reporter assay, cell-based qHTS; stimulated with anti-CD3/CD4/CD28 beads; in transgenic mouse T cells | activation, % (series mostly up to about 46 µM) | hit rate 0.065% among 360,000; in the data active = activation above about 50%; inconclusive = mostly about 30% to 49%
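First, unstimulated transgenic mouse T cells were exposed to compound for 60 min. Next, anti-CD3/anti-CD4-coated beads with anti-CD28 were added. Finally, after 18 h at 37 degrees C, EGFP and DsRed were imaged.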
Large screens that a line does not name were inactive. Only some compounds are listed: those with a hit (about 1.3% of all), similar ones and a draw of the others. Unless noted, calls follow the shape of the dose curve; as a rule, active = well fitted curve in the direction sought with a large enough effect; inconclusive = small, poorly fitted or top-dose-only effect, or another doubt; inactive = no such curve, though single readings can be large; an effect the other way counts as inactive or inconclusive.

COc1c2ccoc2cc2oc(=O)ccc12	none (no result: Mito fusion act)
O=C1CC(C(F)(F)F)=NN1	BCR signal inh inconclusive
CCCCN(C)C(=O)c1cc2cc3ccc(OC)cc3nc2o1	BRCA1 expr act 4.47µM
COc1ccc2oc(C(=O)NNC(=O)c3ccc(F)cc3)c(C)c2c1	none
CN(C(=O)c1cc(COc2c(F)cccc2F)on1)C1CCOC1 (stereo not drawn)	none
COc1ccc(C(=O)/C(=C/N(C)C)S(=O)(=O)c2ccccc2)cc1	BRCA1 expr act 3.2µM, BCR signal inh inconclusive
CCCCN(C)C(=O)c1cc2cc3cc(OC)ccc3nc2o1	BRCA1 expr act 6.31µM
CCCN(CCC)c1ccc(/C=C/c2sc3ccccc3[n+]2CCCCI)cc1	none (no result: PTHR1 ag, BCR signal inh, Mito fusion act, TCR act, IL-2 act)
COc1cc(/C=C2/SC(=S)N(CC(=O)Nc3cccnc3)C2=O)cc(OC)c1OC	IL-2 act 123
N/C(=N\OC(=O)COc1ccc(Cl)cc1Cl)c1cccnc1	BRCA1 expr act 7.94µM, BCR signal inh inconclusive
COc1ccccc1CNC(=O)C(Cc1ccccc1)NS(=O)(=O)c1ccc2c(c1)CCN2C(C)=O (stereo not drawn)	none (no result: BRCA1 expr act, BCR signal inh, Mito fusion act, TCR act, IL-2 act)
COC(=O)N1N=C(c2ccccc2)CC1(O)C(F)(F)F (stereo not drawn)	BRCA1 expr act 11µM (no result: TCR act)
CCc1cc(C(=O)NCc2ccccc2)no1	none (no result: BRCA1 expr act, BCR signal inh, Mito fusion act, TCR act, IL-2 act)
COc1ccc(-c2coc3cc(O)ccc3c2=O)cc1O	BRCA1 expr act 13µM, BCR signal inh inconclusive
CN(C(=O)COc1ccccc1C(=O)Nc1ccccc1)c1ccccc1	none (no result: PTHR1 ag, BCR signal inh, Mito fusion act, TCR act, IL-2 act)
CC(C)c1ccc(NC(=O)c2cc3c([nH]c2=O)CC(C)(C)CC3=O)cc1	none (no result: PTHR1 ag, BCR signal inh, Mito fusion act, TCR act, IL-2 act)
O=C(COc1ccc2c(c1)OCO2)Nc1nccs1	BRCA1 expr act 3.2µM, BCR signal inh inconclusive
CNc1nc(C)c(C(=O)OCc2ccccc2)s1	PTHR1 ag inconclusive, BRCA1 expr act 11µM, BCR signal inh inconclusive
COc1cc2c(NC3CCN(C(C)C)CC3)nc(N3CCCN(C)CC3)nc2cc1OCCOCCN(C)C	none (no result: PTHR1 ag, BCR signal inh, Mito fusion act, TCR act, IL-2 act)
Cc1ccc(-n2nnc3ccccc3c2=O)cc1C	BRCA1 expr act 4.5µM, BCR signal inh inconclusive
CCc1ccc(-c2ccc(SCC(=O)NCC3CCCO3)nn2)cc1 (stereo not drawn)	BRCA1 expr act 2.51µM
CC(C)Cn1cc(NC(=O)N2CCN(c3ccc(F)cc3)CC2)c2ccccc2c1=O	none (no result: BCR signal inh, Mito fusion act, TCR act, IL-2 act)
N#C/C(=C\c1c[nH]c2ccccc12)C(=O)NC1CCCC1	none
Cn1cc(-c2nc3ccccc3[nH]2)c2ccccc21	BRCA1 expr act 11µM, BCR signal inh inconclusive
CCOC(=O)c1c(C)[nH]c(C=O)c1Cc1cccc(Cl)c1	BCR signal inh inconclusive, Mito fusion act 13µM
Cc1ccc(NC(=O)c2ccoc2C)cc1C	BRCA1 expr act 6.3µM, Mito fusion act inconclusive
CC(=O)OCC(=O)C1CCC2C3CC=C4CC(O)CCC4(C)C3CCC12C (stereo not drawn)	Mito fusion act 3.2µM
C/C(=N\OC(=O)c1ccccc1)c1cc(-c2ccc(Cl)cc2)no1	BRCA1 expr act 2.8µM, BCR signal inh inconclusive
O=C(O)c1cn2c3c(ccc(Cl)c3c1=O)OCC2	PTHR1 ag inconclusive
COc1ccc(-c2nn(-c3ccccc3)cc2CO)cc1	BRCA1 expr act inconclusive, BCR signal inh inconclusive
Cc1ccc(/C=C/C(=O)NCCCc2ccccc2)cc1	none
O=c1oc(CCCO)cc2ccc(C#Cc3ccsc3)cc12	BCR signal inh inconclusive
Cn1c2ccccc2c(=O)c2ccc(Cl)cc21	BRCA1 expr act 14µM (no result: BCR signal inh, Mito fusion act, TCR act)
